The source of these data is PubChem BioAssay (NCATS).

SMILES strings stand for the structures. Inconclusive results are not listed. A call without a number means that no potency is given here. Activity calls are given as the source filed them. The call rests on the fitted dose curve; in most records, active means well fitted activation curve with a large enough effect; inconclusive means small, poorly fitted or top-dose-only effect; inactive means no such curve, though single readings can be large or run the other way. Residues, ends and D or L forms follow the SMILES beside them. *: point of attachment. Cbz = O=C(OCc1ccccc1)*

This experiment is described as follows: qHTS for Activators of Parkin Expression: LOPAC Validation Assay (FLuc Reporter) (AID 720573). The settings on record: Cell line, PRKN promoter firefly luciferase reporter; series mostly up to 46.1 µM. The text has this: Parkin is an E3 ubiquitin ligase localized in the cytosol of cells expressed in many tissues, including brain, skeletal muscle, heart and liver tissues. One hour after stress induction by mitochondrial uncouplers (which mimic mitochondria damage by decreasing the mitochondrial inner membrane electrochemical gradient that is used to produce ATP), Parkin translocates from the cytosol to mitochondria in many cultured cell types, including neurons and HeLa cells. Administration of other mitochondrial poisons, such as Paraquat and azide in cells lacking mitochondrial DNA (mtDNA), induces Parkin translocation to mitochondria. […] It was proposed that Parkin (together with Pink1) mediates a mitochondrial quality control pathway to maintain organelle population fidelity by removing damaged mitochondria. Understanding the normal physiologic role of Parkin (and Pink1) may uncover novel treatment strategies for sporadic Parkinson's disease patients with mutation in these genes.
A cell based qHTS in 1536 well format was developed assess modulation of Parkin expression using a neuronal cell line that stably expresses a stably expresses a luminescent coincidence reporter (FLuc and NLuc reporters) behind the Parkin promoter. The LOPAC library is used to validate the assay for quantitative high-throughput screening. The data herein reports the signal from the FLuc reporter. An increase in this signal = activation of Parkin expression. For this assay , a positive control normalized signal increase corresponding to a high quality qHTS curve class in both luminescent channels is the desired outcome for this assay.
NIH Chemical Genomics Center [NCGC]
NIH Molecular Libraries Probe Centers Network [MLPCN]
Assay Submitter (PI): Richard Youle, National Institute of Neurological Disorders and Strokes (NINDS), NIH
[1] Narendra, D., et al., Parkin is recruited selectively to impaired mitochondria and promotes their autophagy. J Cell Biol, 2008. 183(5): p. 795-803.
[2] Suen, D.F., et al., Parkin overexpression selects against a deleterious mtDNA mutation in heteroplasmic cybrid cells. Proc Natl Acad Sci U S A, 2010. […] 11835-40.
[3] Cheng K, Inglese J. A coincedence reporter-gene system for high-throughput screening. Nat Methods. 2012: 9(10);937
Five microliters (1,500 cells/well) of the Parkin coincidence reporter cells were seeded to 1536 well assay plates (Greiner Catalog # 789173-F) and incubated at 37 C, 5% CO2 for 24 hours. Compounds (23 nL) were pinned using the Kalypsys robotic system equipped with 1536 pin head adaptor in 7-point dose response. The assay plates were incubated for additional 24 hr at 37 C, 5% CO2 followed by a volume reduction in each well to 2 uL using an automated plate washer/aspirator. Following the volume reduction,2 uL of FLuc detection reagent and plates were incubated for 10 minutes at room temperature. The FLuc luminescence signal was obtained using the PerkinElmer ViewLux plate imager and then 2 uL of NanoLuc detection reagent was added to the plates. After another 10 minute incubation, NanoLuc signal was obtained using the PerkinElmer ViewLux plate imager as before. Data from each channel was normalized to DMSO (neutral control) and the positive control compounds (100%).
A general note: Quantitative high-throughput screening tests each substance at several concentrations.
In the case of `Oc1cc(O)c2c(c1)O[C@H](c1ccc(O)c(O)c1)[C@@H](O)C2`, the Potency result was “inactive”.
Consider `CC(C)Cn1c(=O)n(C)c(=O)c2[nH]cnc21`, for which the Potency entry was “inactive”.
Take `CCCCCCC/C=C\CCCCCCCCC(=O)O`: the Potency entry was “inactive”.
Consider `Nc1ncnc2c1nc(Br)n2C1OC2COP(=O)(O)O[C@@H]2C1O` (stereo not given in full), for which the Potency result was “inactive”.
Take `O=c1ccc2c(OCCCCc3ccccc3)c3ccoc3cc2o1`: the Potency entry was “inactive”.
To `CN1CCCC1CCOC(C)(c1ccccc1)c1ccc(Cl)cc1` (stereo not given) belongs “inactive”.
To `CC(=O)C(C)=O` belongs “inactive”; to `CCCCCCC(=O)OC1CC(C)(C)NC(C)(C)C1`, “inactive”.
To `O=C(O)c1cc(=O)cc(C(=O)O)[nH]1` belongs “inactive”; to `C[C@H](NC(=O)/C(C#N)=C/c1ccc(O)c(O)c1)c1ccccc1`, “inactive”.
Turning to `O=C(O)/C=C/c1cnc[nH]1`, the Potency entry is “inactive”.
For `CCCCOc1cc(CC2CNC(=O)N2)ccc1OC` (stereo not given), the Potency result is “inactive”.
In the case of `NCCS(=O)O`, the Potency result was “inactive”.
The value for `Cc1cccc(C2CN(C)CCc3c2cc(O)c(O)c3Cl)c1` (stereo not given) was “inactive”; that for `Cc1nc(N=Nc2ccc(C(=O)O)cc2)c(COP(=O)(O)O)c(C=O)c1O` was “inactive”; that for `O=[N+]([O-])c1cccc2c(Br)[nH]nc12` was “inactive”.
As to `COc1ccc(-c2ccc(N)[n+](CCCC(=O)O)n2)cc1`, the Potency result is “inactive”.
To `O=C(O)/C(=C/c1c(C(=O)O)[nH]c2cc(Cl)cc(Cl)c12)c1ccccc1` belongs “inactive”; to `CCC(=O)N1CCN(C(=O)c2ccccc2)CC1`, “inactive”.
For `c1ccc(C2CN3CCSC3=N2)cc1` (stereo not given), the Potency result was “inactive”.
Regarding `CC(C)[C@H](NC(=O)OCc1ccccc1)C(=O)N[C@H](C=O)Cc1ccccc1` (Cbz-Val-Phe-aldehyde), the Potency result is “inactive”.
Consider `N#C/C(=C\c1ccc(O)c(O)c1)C(=O)NCCc1ccccc1`, for which the Potency result is “inactive”.
Regarding `CCCc1c(-c2ccc(O)cc2)nn(-c2ccc(O)cc2)c1-c1ccc(O)cc1`, the Potency entry was “inactive”.
The value for `CCCCCCCCCC(=O)NC(CN1CCOCC1)[C@H](O)c1ccccc1` (stereo not given in full) was “inactive”; that for `C[C@]12C=CC(=O)C=C1CC[C@@H]1C2=CC[C@]2(C)[C@@H](C(=O)CN3CCN(c4cc(N5CCCC5)nc(N5CCCC5)n4)CC3)CC[C@@H]12` was “inactive”; that for `CC(N)=NCCCC[C@@H](N)C(=O)O` was “inactive”.
As for `COc1cc(/C=C(\C#N)C(=O)c2ccc(O)c(O)c2)cc(I)c1O`, the Potency entry was “inactive”.
For `NC(N)=NC(N)=Nc1cccc(Cl)c1`, the Potency result was “inactive”.
For the molecule `CC[C@@H]1Cc2cc(O)ccc2C2=C1c1ccc(O)cc1C[C@H]2CC`, the Potency entry is “inactive”.
Turning to `COc1ccc(CCn2nnnc2C2(c3ccc(C)cc3)CC2)cc1`, the Potency entry is “inactive”.
`N=C(N)SCCc1cnc[nH]1`: the Potency entry was “inactive”.
To `CNc1ncnc2c1ncn2[C@H]1C[C@H](OP(=O)(O)O)[C@@H](COP(=O)(O)O)O1` belongs “inactive”; to `Nc1ncnc2c1c(-c1ccc(Oc3ccccc3)cc1)cn2C1CCCC1`, “inactive”.
Turning to `Nc1nc2c(nc(Br)n2C2OC3COP(=O)(O)O[C@@H]3C2O)c(=O)[nH]1` (stereo not given in full), the Potency result is “inactive”.
For `CC(N)(Cc1ccc(O)c(O)c1)C(=O)O` (stereo not given), the Potency result is “inactive”.
With `Nc1nc2[nH]c(=O)cnc2c(=O)[nH]1`, the Potency result is “inactive”.
As to `Cc1nc2c(OCc3ccccc3)cccn2c1CC#N`, the Potency result was “inactive”.
For the molecule `OC[C@H]1O[C@@H](n2cnc3cncnc32)[C@H](O)[C@@H]1O`, the Potency entry was “inactive”.
As to `COc1ccc(-c2cc3ncc(C)n3c(Nc3ncccc3C(N)=O)n2)cc1OC`, the Potency result was “inactive”.
Take `COc1cc2c(CCNC(C)=O)c[nH]c2cc1O`: the Potency result was “inactive”.
